Data taken from the supplement of paper PMC6992640.
Structures can show the parent of a compound that is named as a salt.

Assays:
HCI01 = cells of a triple-negative basal-like breast cancer xenograft; test: cell viability of combination (% of vehicle); higher = less cytotoxic; details: 1 µM; 72 h; partner dose: 10 nM
Description: (§1)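 PDX cells were treated for 72 h with each drug at 1 µM plus afatinib (10 nM; 1 µM for WHIM30). Luciferase viability is expressed as percent of vehicle.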

WHIM2 = cells of a triple-negative basal-like breast cancer xenograft; test: as above; details: 1 µM; 72 h; partner dose: 10 nM
Description: as §1

SMILES	cell viability of combination (HCI01)	cell viability of combination (WHIM2)
CCCCc1oc2ccc(NS(C)(=O)=O)cc2c1C(=O)c1ccc(OCCCN(CCCC)CCCC)cc1 [Dronedarone] + CN(C)C/C=C/C(=O)Nc1cc2c(Nc3ccc(F)c(Cl)c3)ncnc2cc1O[C@H]1CCOC1 [Afatinib]	48.1	44.1
CC1(C)CCC(c2ccc(Cl)cc2)=C(CN2CCN(c3ccc(C(=O)NS(=O)(=O)c4ccc(NC(CCN5CCOCC5)CSc5ccccc5)c(S(=O)(=O)C(F)(F)F)c4)cc3)CC2)C1 (configuration not stated) [ABT-263 (Navitoclax)] + CN(C)C/C=C/C(=O)Nc1cc2c(Nc3ccc(F)c(Cl)c3)ncnc2cc1O[C@H]1CCOC1 [Afatinib]	33	29.5
CN(C)c1ccc(C(=C2C=CC(=[N+](C)C)C=C2)c2ccc(N(C)C)cc2)cc1.[Cl-] [Crystal Violet] + CN(C)C/C=C/C(=O)Nc1cc2c(Nc3ccc(F)c(Cl)c3)ncnc2cc1O[C@H]1CCOC1 [Afatinib]	45	28.4
CN1CCN(CCCN2c3ccccc3Sc3ccc(C(F)(F)F)cc32)CC1.Cl.Cl [Trifluoperazine 2HCl] + CN(C)C/C=C/C(=O)Nc1cc2c(Nc3ccc(F)c(Cl)c3)ncnc2cc1O[C@H]1CCOC1 [Afatinib]	56.1	44
Clc1ccc(CSC(Cn2ccnc2)c2ccc(Cl)cc2Cl)cc1.O=[N+]([O-])O (configuration not stated) [Sulconazole Nitrate] + CN(C)C/C=C/C(=O)Nc1cc2c(Nc3ccc(F)c(Cl)c3)ncnc2cc1O[C@H]1CCOC1 [Afatinib]	62.8	49.5
Cc1nc(Nc2ncc(C(=O)Nc3c(C)cccc3Cl)s2)cc(N2CCN(CCO)CC2)n1 + CN(C)C/C=C/C(=O)Nc1cc2c(Nc3ccc(F)c(Cl)c3)ncnc2cc1O[C@H]1CCOC1 [Afatinib]	41.5	30.8
COc1nc2ccc(Br)cc2cc1[C@@H](c1ccccc1)[C@@](O)(CCN(C)C)c1cccc2ccccc12 [Bedaquiline fumarate] + CN(C)C/C=C/C(=O)Nc1cc2c(Nc3ccc(F)c(Cl)c3)ncnc2cc1O[C@H]1CCOC1 [Afatinib]	52.9	49
O=C(NC1CCN(CCCCC2(C(=O)NCC(F)(F)F)c3ccccc3-c3ccccc32)CC1)c1ccccc1-c1ccc(C(F)(F)F)cc1 [Lomitapide] + CN(C)C/C=C/C(=O)Nc1cc2c(Nc3ccc(F)c(Cl)c3)ncnc2cc1O[C@H]1CCOC1 [Afatinib]	55	27.4
COc1cc(Nc2ncc(F)c(Nc3ccc4c(n3)N(COP(=O)(O)O)C(=O)C(C)(C)O4)n2)cc(OC)c1OC [Fostamatinib (R788)] + CN(C)C/C=C/C(=O)Nc1cc2c(Nc3ccc(F)c(Cl)c3)ncnc2cc1O[C@H]1CCOC1 [Afatinib]	64.2	41.3
CO[C@H]1C[C@@H]2CC[C@@H](C)[C@@](O)(O2)C(=O)C(=O)N2CCCC[C@H]2C(=O)O[C@H]([C@H](C)C[C@@H]2CC[C@@H](OC(=O)C(C)(CO)CO)[C@H](OC)C2)CC(=O)[C@H](C)/C=C(\C)[C@@H](O)[C@@H](OC)C(=O)[C@H](C)C[C@H](C)/C=C/C=C/C=C/1C [Temsirolimus] + CN(C)C/C=C/C(=O)Nc1cc2c(Nc3ccc(F)c(Cl)c3)ncnc2cc1O[C@H]1CCOC1 [Afatinib]	45.9	44
Clc1ccc(C(Cn2ccnc2)OCc2ccsc2Cl)c(Cl)c1 (configuration not stated) [Tioconazole] + CN(C)C/C=C/C(=O)Nc1cc2c(Nc3ccc(F)c(Cl)c3)ncnc2cc1O[C@H]1CCOC1 [Afatinib]	65.4	47.5
CCOC(=O)C1=C(COCCN)NC(C)=C(C(=O)OC)C1c1ccccc1Cl.O=S(=O)(O)c1ccccc1 (configuration not stated) [Amlodipine Besylate] + CN(C)C/C=C/C(=O)Nc1cc2c(Nc3ccc(F)c(Cl)c3)ncnc2cc1O[C@H]1CCOC1 [Afatinib]	59.5	51.7
Nc1ccn(C2OC(CO)C(O)C2O)c(=O)n1 (configuration not stated) [Cytarabine] + CN(C)C/C=C/C(=O)Nc1cc2c(Nc3ccc(F)c(Cl)c3)ncnc2cc1O[C@H]1CCOC1 [Afatinib]	44.3	38.3
COc1cc2c(Oc3ccc(NC(=O)C4(C(=O)Nc5ccc(F)cc5)CC4)cc3F)ccnc2cc1OCCCN1CCOCC1 + CN(C)C/C=C/C(=O)Nc1cc2c(Nc3ccc(F)c(Cl)c3)ncnc2cc1O[C@H]1CCOC1 [Afatinib]	33.9	37.7
CC(C)(C)Cn1c(N)nc2ccc(-c3[nH]c(C(C)(C)C)nc3-c3ccc(F)cc3)nc21.CS(=O)(=O)O.CS(=O)(=O)O + CN(C)C/C=C/C(=O)Nc1cc2c(Nc3ccc(F)c(Cl)c3)ncnc2cc1O[C@H]1CCOC1 [Afatinib]	35.9	35.4
Cl.O.O=C1Cc2cc(CCN3CCN(c4nsc5ccccc45)CC3)c(Cl)cc2N1 [Ziprasidone hydrochloride monohydrate] + CN(C)C/C=C/C(=O)Nc1cc2c(Nc3ccc(F)c(Cl)c3)ncnc2cc1O[C@H]1CCOC1 [Afatinib]	46.7	45.2

SMILES	cell viability of combination (HCI01)	cell viability of combination (WHIM2)
CCCCCCCCOc1ccccc1C(=O)Nc1ccc(C(=O)OCC[N+](C)(CC)CC)cc1.[Br-] [Otilonium Bromide] + CN(C)C/C=C/C(=O)Nc1cc2c(Nc3ccc(F)c(Cl)c3)ncnc2cc1O[C@H]1CCOC1 [Afatinib]	52.9	53.9
COc1cc2c(Nc3ccc(Br)cc3F)ncnc2cc1OCC1CCN(C)CC1 [Vandetanib (ZD6474)] + CN(C)C/C=C/C(=O)Nc1cc2c(Nc3ccc(F)c(Cl)c3)ncnc2cc1O[C@H]1CCOC1 [Afatinib]	47.3	24.4
C=C(c1ccc(C(=O)O)cc1)c1cc2c(cc1C)C(C)(C)CCC2(C)C [Bexarotene] + CN(C)C/C=C/C(=O)Nc1cc2c(Nc3ccc(F)c(Cl)c3)ncnc2cc1O[C@H]1CCOC1 [Afatinib]	51.8	35.7
CN1CCN(CCOc2cc(OC3CCOCC3)c3c(Nc4c(Cl)ccc5c4OCO5)ncnc3c2)CC1 [Saracatinib (AZD0530)] + CN(C)C/C=C/C(=O)Nc1cc2c(Nc3ccc(F)c(Cl)c3)ncnc2cc1O[C@H]1CCOC1 [Afatinib]	41.1	24.5
COc1ccc2cc1Oc1ccc(cc1)CC1c3c(cc4c(c3Oc3cc5c(cc3OC)CCN(C)C5C2)OCO4)CCN1C (configuration not stated) [Cepharanthine] + CN(C)C/C=C/C(=O)Nc1cc2c(Nc3ccc(F)c(Cl)c3)ncnc2cc1O[C@H]1CCOC1 [Afatinib]	48.5	38.1
CC(C)(C)c1ccc(C(O)CCCN2CCC(C(O)(c3ccccc3)c3ccccc3)CC2)cc1 (configuration not stated) [Terfenadine] + CN(C)C/C=C/C(=O)Nc1cc2c(Nc3ccc(F)c(Cl)c3)ncnc2cc1O[C@H]1CCOC1 [Afatinib]	52.8	51.1
Cc1nc(NC(=O)N2CCCC2C(N)=O)sc1-c1ccnc(C(C)(C)C(F)(F)F)c1 (configuration not stated) + CN(C)C/C=C/C(=O)Nc1cc2c(Nc3ccc(F)c(Cl)c3)ncnc2cc1O[C@H]1CCOC1 [Afatinib]	46.9	37.9
COc1cccc2c1C(=O)c1c(O)c3c(c(O)c1C2=O)CC(O)(C(=O)CO)CC3OC1CC(N)C(O)C(C)O1 (configuration not stated) [Doxorubicin] + CN(C)C/C=C/C(=O)Nc1cc2c(Nc3ccc(F)c(Cl)c3)ncnc2cc1O[C@H]1CCOC1 [Afatinib]	43.8	15.6
CC(CCC(=O)O)C1CCC2C3CCC4CC(O)CCC4(C)C3CCC12C (configuration not stated) [Lithocholic Acid] + CN(C)C/C=C/C(=O)Nc1cc2c(Nc3ccc(F)c(Cl)c3)ncnc2cc1O[C@H]1CCOC1 [Afatinib]	45.1	40.5
CNC(=O)c1cc(Oc2ccc(NC(=O)Nc3ccc(Cl)c(C(F)(F)F)c3)cc2)ccn1.Cc1ccc(S(=O)(=O)O)cc1 [Sorafenib Tosylate] + CN(C)C/C=C/C(=O)Nc1cc2c(Nc3ccc(F)c(Cl)c3)ncnc2cc1O[C@H]1CCOC1 [Afatinib]	46.6	42.4
CC(C)C(=O)OCC(=O)[C@@]12O[C@H](C3CCCCC3)O[C@@H]1C[C@H]1[C@@H]3CCC4=CC(=O)C=C[C@]4(C)[C@H]3[C@@H](O)C[C@@]12C [Ciclesonide] + CN(C)C/C=C/C(=O)Nc1cc2c(Nc3ccc(F)c(Cl)c3)ncnc2cc1O[C@H]1CCOC1 [Afatinib]	67.5	41.3
CCCCc1oc2ccccc2c1C(=O)c1cc(I)c(OCCN(CC)CC)c(I)c1.Cl [Amiodarone HCl] + CN(C)C/C=C/C(=O)Nc1cc2c(Nc3ccc(F)c(Cl)c3)ncnc2cc1O[C@H]1CCOC1 [Afatinib]	68.8	57.7
CNC1CCC(c2ccc(Cl)c(Cl)c2)c2ccccc21.Cl (configuration not stated) [Sertraline HCl] + CN(C)C/C=C/C(=O)Nc1cc2c(Nc3ccc(F)c(Cl)c3)ncnc2cc1O[C@H]1CCOC1 [Afatinib]	53.4	49.2
CCCCCCCCCCCCCCCCOP(=O)([O-])OCC[N+](C)(C)C [Miltefosine] + CN(C)C/C=C/C(=O)Nc1cc2c(Nc3ccc(F)c(Cl)c3)ncnc2cc1O[C@H]1CCOC1 [Afatinib]	56.7	49.3
CCOc1cc2ncc(C#N)c(Nc3ccc(F)c(Cl)c3)c2cc1NC(=O)C=CCN(C)C [Pelitinib (EKB-569)] + CN(C)C/C=C/C(=O)Nc1cc2c(Nc3ccc(F)c(Cl)c3)ncnc2cc1O[C@H]1CCOC1 [Afatinib]	72.1	22.1
